Records with an inconclusive call do not appear. Calls of active or inactive are those of the source. Calls follow the shape of the dose curve; as a rule, active = well fitted curve in the direction sought with a large enough effect in the repeat runs; inconclusive = weak or mixed curves; inactive = no such curve, though single readings can be large; an effect the other way counts as inactive or inconclusive.
How the values were obtained:
[1] = qHTS RealTime-Glo MT Cell Viability Assay in HEK293 cells - 16 hour (AID 1224872); also: top concentration of the series differs between compounds; nearly all actives have a fitted effect of over 50% in size
Method in brief: (§1)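 Reads taken at 0, 8, 16, 24, 32 and 40 h from the same wells. HEK293 cells (600/well) carried RealTime-Glo reagents from seeding, with compound added after a 5 h settle at 37 C.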

[2] = qHTS RealTime-Glo MT Cell Viability Assay in HepG2 cells - 8 hour (AID 1224873); also: nearly all actives have a fitted effect of over 55% in size
Method in brief: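 HepG2 cells (600/well) mixed with RealTime-Glo MT reagent, settled 5 h at 37 C/5% CO2 before compound addition. Nonlytic NanoLuc luminescence from viable-cell prosubstrate reduction read repeatedly during 40 h treatment at 37 C.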

[3] = qHTS RealTime-Glo MT Cell Viability Assay in HEK293 cells - 40 hour (AID 1224874); conditions: RealTime-Glo luminescence; max response: active compounds read low; also: nearly all actives have a fitted effect of over 50% in size
Method in brief: (§2)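 Cells were seeded together with NanoLuc luciferase and a prosubstrate that viable cells reduce to a luciferase substrate. After a 5 h incubation at 37 C/5% CO2, compounds were added and luminescence was measured repeatedly during 40 h of treatment.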

[4] = A CellTox Green Cytotoxicity Assay to monitor cytotoxicity in HEK293 cells - 24 hour (AID 1224875); also: series mostly up to about 77 µM; nearly all actives have a fitted effect of over 45% in size
Method in brief: (§3)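 Nonlytic real-time cytotoxicity: HEK293 + CellTox Green reagent plated, 5 h preincubation, pintool compound addition (23 nL in DMSO), 37 C for 40 h, fluorescence measured at successive time points.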

[5] = A CellTox Green Cytotoxicity Assay to monitor cytotoxicity in HepG2 cells - 16 hour (AID 1224876); also: nearly all actives have a fitted effect of over 45% in size
Method in brief: (§4)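 Read-out is fluorescence of a cyanine dye excluded from live cells that stains DNA of dead HepG2 cells, with signal proportional to cytotoxicity. Plates were read at 0, 8, 16, 24, 32 and 40 h after compound addition.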

[6] = qHTS RealTime-Glo MT Cell Viability Assay in HepG2 cells - 32 hour (AID 1224877); also: nearly all actives have a fitted effect of over 55% in size
Method in brief: (§5)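 HepG2 suspension premixed with RealTime-Glo reagents is plated at 600 cells per well and left 5 h at 37 C/5% CO2. Compounds in DMSO then go in, and bioluminescence reflecting viable cell number is recorded over 40 h.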

[7] = A CellTox Green Cytotoxicity Assay to monitor cytotoxicity in HepG2 cells - 24 hour (AID 1224878); also: nearly all actives have a fitted effect of over 45% in size
Method in brief: as §4

[8] = A CellTox Green Cytotoxicity Assay to monitor cytotoxicity in HepG2 cells - 40 hour (AID 1224879); also: nearly all actives have a fitted effect of over 40% in size
Method in brief: as §4

[9] = qHTS RealTime-Glo MT Cell Viability Assay in HEK293 cells - 0 hour (AID 1224880); also: top concentration of the series differs between compounds; nearly all actives have a fitted effect of over 45% in size
Method in brief: as §2

[10] = A CellTox Green Cytotoxicity Assay to monitor cytotoxicity in HEK293 cells - 32 hour (AID 1224881); also: nearly all actives have a fitted effect of over 40% in size
Method in brief: as §3

[11] = A CellTox Green Cytotoxicity Assay to monitor cytotoxicity in HepG2 cells - 0 hour (AID 1224882); also: nearly all actives have a fitted effect of over 35% in size
Method in brief: as §4

[12] = A CellTox Green Cytotoxicity Assay to monitor cytotoxicity in HEK293 cells - 8 hour (AID 1224884); also: nearly all actives have a fitted effect of over 35% in size
Method in brief: as §3

[13] = qHTS RealTime-Glo MT Cell Viability Assay in HepG2 cells - 16 hour (AID 1224885); also: nearly all actives have a fitted effect of over 50% in size
Method in brief: as §5

[14] = qHTS RealTime-Glo MT Cell Viability Assay in HEK293 cells - 24 hour (AID 1224886); also: top concentration of the series differs between compounds; nearly all actives have a fitted effect of over 50% in size
Method in brief: as §1

[15] = qHTS RealTime-Glo MT Cell Viability Assay in HEK293 cells - 8 hour (AID 1224887)
Method in brief: as §2

[16] = A CellTox Green Cytotoxicity Assay to monitor cytotoxicity in HEK293 cells - 16 hour (AID 1224888); also: nearly all actives have a fitted effect of over 35% in size
Method in brief: as §3

[17] = qHTS RealTime-Glo MT Cell Viability Assay in HepG2 cells - 0 hour (AID 1224889); also: nearly all actives have a fitted effect of over 50% in size
Method in brief: as §5

[18] = A CellTox Green Cytotoxicity Assay to monitor cytotoxicity in HepG2 cells - 8 hour (AID 1224890); also: nearly all actives have a fitted effect of over 45% in size
Method in brief: as §4

[19] = qHTS assay to identify small molecule antagonists of the estrogen receptor alpha (ER-alpha) signaling pathway using the BG1 cell line in the presence of 0.1 nM 17-beta-estradiol - cell viability counter screen (AID 1259241); also: nearly all actives have a fitted effect of over 40% in size
Method in brief: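 VM7Luc4E2 cells (endogenous full-length ER-alpha, 4xERE-luciferase), cultured 5 days in charcoal-stripped serum, exposed to compounds with 0.1 nM 17beta-estradiol (final) for 22 hr at 37C. Viability read in same wells as live-cell protease fluorescence after 30 min.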

[20] = A CellTox Green Cytotoxicity Assay to monitor cytotoxicity in HepG2 cells - 32 hour (AID 1224883); also: nearly all actives have a fitted effect of over 50% in size
Method in brief: as §4
% is scaled to controls: 0 for no effect and ±100 for the full control effect.

NC(=O)NC1N=C([O][Al])NC1=O (stereo not drawn)
inactive: Potency [1] | outcome [2] | max response [3] 1.53% | outcome [4] | outcome [5] | Potency [6] | outcome [7] | Potency [8] | Potency [9] | outcome [10] | Potency [11] | outcome [12] | outcome [13] | Potency [14] | Potency [15] | outcome [16] | Potency [17] | outcome [18] | outcome [19]

CCCCOCCOC(=O)CCCCCCCCC(=O)OCCOCCCC
inactive: Potency [1] | outcome [2] | max response [3] 7.25% | outcome [4] | outcome [5] | Potency [6] | outcome [7] | Potency [8] | Potency [9] | outcome [10] | Potency [11] | outcome [12] | outcome [13] | Potency [14] | Potency [15] | outcome [16] | Potency [17] | outcome [18] | outcome [19]

CCCO[Si](OCCC)(OCCC)OCCC
inactive: Potency [1] | outcome [2] | max response [3] 2.55% | outcome [4] | outcome [5] | Potency [6] | outcome [7] | Potency [8] | Potency [9] | outcome [10] | Potency [11] | outcome [12] | outcome [13] | Potency [14] | Potency [15] | outcome [16] | Potency [17] | outcome [18] | outcome [19]

CCC(C(=O)NC(=O)NC(C)=O)c1ccccc1 (stereo not drawn)
inactive: Potency [1] | outcome [2] | max response [3] -7.54% | outcome [4] | outcome [5] | Potency [6] | outcome [7] | Potency [8] | Potency [9] | Potency [11] | Potency [20] | outcome [13] | Potency [14] | Potency [15] | outcome [16] | Potency [17] | outcome [18] | outcome [19]

CCCCCCCCN1CCCC1=O
inactive: Potency [1] | outcome [2] | max response [3] -3.59% | outcome [4] | outcome [5] | Potency [6] | outcome [7] | Potency [8] | Potency [9] | outcome [10] | Potency [11] | Potency [20] | outcome [13] | Potency [15] | outcome [16] | Potency [17] | outcome [18] | outcome [19]

CC(N)C12CC3CC(CC(C3)C1)C2 (stereo not drawn)
inactive: Potency [1] | outcome [2] | max response [3] -3.62% | outcome [4] | outcome [5] | Potency [6] | outcome [7] | Potency [8] | Potency [9] | Potency [11] | Potency [20] | outcome [12] | outcome [13] | Potency [14] | Potency [15] | outcome [16] | Potency [17] | outcome [18] | outcome [19]

CC[N+](CC)(CC(=O)Nc1c(C)cccc1C)Cc1ccccc1 (tested in a mixture with another compound)
inactive: Potency [1] | outcome [2] | max response [3] -5.24% | outcome [4] | outcome [5] | Potency [6] | outcome [7] | Potency [8] | Potency [9] | outcome [10] | Potency [11] | outcome [12] | outcome [13] | Potency [14] | Potency [15] | outcome [16] | Potency [17] | outcome [18] | outcome [19]

CCC(C)(CCCC(C)C)OC(C)=O (stereo not drawn)
inactive: Potency [1] | outcome [2] | max response [3] 6.35% | outcome [4] | outcome [5] | Potency [6] | outcome [7] | Potency [8] | Potency [9] | outcome [10] | Potency [11] | outcome [12] | outcome [13] | Potency [15] | outcome [16] | outcome [18] | outcome [19]

COc1cc(C(=O)OC(COCCC(C)C)CN2CCOCC2)cc(OC)c1OC (stereo not drawn)
inactive: Potency [1] | outcome [2] | max response [3] -2.35% | outcome [4] | outcome [5] | Potency [6] | outcome [7] | Potency [8] | Potency [9] | outcome [10] | Potency [11] | outcome [12] | outcome [13] | Potency [14] | Potency [15] | outcome [16] | Potency [17] | outcome [18]

CC(C)(C#N)Nc1nc(Cl)nc(NC2CC2)n1
inactive: Potency [1] | outcome [2] | max response [3] 1.79% | outcome [4] | outcome [5] | Potency [6] | outcome [7] | Potency [8] | Potency [9] | outcome [10] | Potency [11] | Potency [20] | outcome [13] | Potency [15] | outcome [16] | outcome [18] | outcome [19]

C=CCCC(=O)O
inactive: Potency [1] | outcome [2] | max response [3] 7.36% | outcome [4] | outcome [5] | Potency [6] | outcome [7] | Potency [8] | Potency [9] | outcome [10] | Potency [11] | Potency [20] | outcome [13] | Potency [14] | Potency [15] | outcome [16] | Potency [17] | outcome [18] | outcome [19]

O=S(=O)(O)c1cccc2ccccc12
inactive: Potency [1] | outcome [2] | max response [3] 14.6% | outcome [4] | outcome [5] | Potency [6] | outcome [7] | Potency [8] | Potency [9] | outcome [10] | Potency [11] | Potency [20] | outcome [13] | Potency [15] | outcome [16] | Potency [17] | outcome [18]

CC(CO)(CO)[N+](=O)[O-]
inactive: Potency [1] | outcome [2] | max response [3] 3.85% | outcome [4] | outcome [5] | Potency [6] | outcome [7] | Potency [8] | Potency [9] | outcome [10] | Potency [11] | Potency [20] | outcome [13] | Potency [14] | Potency [15] | outcome [16] | Potency [17] | outcome [18] | outcome [19]

Reference: PubChem BioAssay (Tox21)
